# Measurements from PubChem BioAssay AID1259343 (VanderVen Lab, College of Veterinary Medicine, Cornell …, 2017).
# Screen size: about 6,200 compounds; about 2,900 (47%) were called active. So high a share suggests a set chosen from earlier hits. The list shows a part of the results. A number with no mark means an inactive call. Rule as the data show it: active = inhibition above about 50%; inactive = the rest.
# Assay: Mycobacterium tuberculosis growth inhibition, primary screen (AID 1259343)
# Settings: inhibition: at 10 µM, active compounds read high; outcome: 10 uM
row,Structure (SMILES),inhibition
1,Cc1ccc(NC2CCCN(C(=O)c3cccs3)C2)cc1C (stereo not given),59.6% (active)
2,Cc1cc(=O)[nH]c(-n2nc(C3CC3)cc2NC(=O)c2ccc(C(F)(F)F)cc2)n1,99.9% (active)
3,C[CH2][Hg][S]c1ccccc1C(=O)O,102% (active)
4,C/C(=C\c1ccccc1)C1Nc2ccccc2C(=O)N1C (stereo not given),48.1%
5,COc1cccc(CC2(CO)CCCN(C(=O)Nc3cccc(C(F)(F)F)c3)C2)c1 (stereo not given),11%
6,O=C(NC1CC1)N1CCN(Cc2ccc(-c3ccccc3F)s2)CC1,97.6% (active)
7,COCCNCc1c(-c2ccccc2)noc1N(C)C1CCCCC1,82.5% (active)
8,Cc1nc(N2CCCC(C)C2)c2cnn(-c3ccc(F)cc3)c2n1 (stereo not given),23.5%
9,COC(=O)C1CCCc2c1ccn2CC=C(C)C (stereo not given),27.3%
10,CC1Cc2cc(-c3cc(CC(=O)NCc4cccnc4)no3)ccc2O1 (stereo not given),37.3%
11,Fc1cccc(Nc2cc3[nH]c(-c4cccc(F)c4)cc3cn2)c1,30.6%
12,CCn1c2ccccc2c2cc(Nc3ccnc(NCCCN4CCOCC4)n3)ccc21,53.6% (active)
13,COc1ccc2c(Cl)c(C(=O)O)sc2c1Cl,19.7%
14,Fc1ccc(Oc2ccc3c(C4CC4)noc3n2)cc1,6.82%
15,Brc1ccccc1CSc1nnc(-c2ccc3c(c2)OCO3)o1,99.6% (active)
16,O=S(=O)(Nc1nc2ccccc2nc1Cl)c1cccc(C(F)(F)F)c1,38.5%
17,COc1ccc(CC(=O)Nc2cc(-c3cccs3)nn2-c2nc(C(C)C)cc(=O)[nH]2)cc1,100% (active)
18,Cc1cccc2nc(COc3ccc4ccccc4c3Br)cn12,41.5%
19,COc1cccc(-c2ccc(NC(=O)C3CCCN(Cc4cnc(N(C)C)s4)C3)cc2)c1 (stereo not given),48.7%
20,N#CC(=Cc1ccc([N+](=O)[O-])o1)c1nc(C2CC2)cs1,-16.5%
21,Clc1cccc(N2CCN(c3nnnn3-c3ccccc3)CC2)c1,-17.8%
22,O=C(C=Cc1cccs1)NCc1ccc2c(c1)OCO2,-6.77%
23,COc1ccc(S(=O)(=O)Nc2ccc3c(c2)OC(F)(F)O3)cc1,33%
24,Cc1ccc(CSc2nc(CC(=O)NC3CC3)cs2)cc1,50%
25,O=C(Nc1cccc(-c2ccco2)c1)C1CCN(C(=O)Cc2ccsc2)CC1,95.1% (active)

row,Structure (SMILES),inhibition
1,c1ccc(-c2cc(NC3CCCC3)nc3ccccc23)cc1,67.7% (active)
2,CCc1ccc(OCCCn2c(CO)nc3ccccc32)cc1,77% (active)
3,Cc1ccc(NC(=O)C(C)OC(=O)c2cccc(C)c2C)cc1 (stereo not given),18.8%
4,N#Cc1cc(F)c(NCc2ccc(F)cc2)c(F)c1,69.3% (active)
5,Cn1c(-c2cccc(C(F)(F)F)c2)cc2c(Nc3ccncc3)nccc21,97.1% (active)
6,C=CCN1C(=O)C(=O)N(CC(=O)c2cc(C)n(CCCOC)c2C)C1=O,-11.2%
7,COCC(=O)Nc1nc2ccccc2n1C1CCCCC1,14.7%
8,Cc1ccc(-c2csc(-c3ccc(O)cc3)n2)s1,11.1%
9,NCC(=O)Nc1ccc(-c2cccc3ccsc23)cc1F,7.93%
10,Cc1nnc(SCc2cccc3ccccc23)[nH]c1=O,88.9% (active)
11,S=c1oc(-c2sc3ccccc3c2Cl)nn1CN1CCOCC1,1.82%
12,Cc1ncc(CN(C)C(=O)c2ccc(Cl)c(Cl)c2O)s1,45.2%
13,Cc1cccc(C)c1OCC(O)Cn1cnc2ccc(Br)cc2c1=O (stereo not given),33.4%
14,O=C(Nc1nc(-c2c[nH]c3ccccc23)cs1)c1ccc(F)cc1Cl,17%
15,Fc1cccc(CN2CCN(Cc3ccc(-c4ccccc4)nc3)CC2)c1,27.7%
16,CCc1cc(=O)[nH]c(-n2nc(C)cc2NC(=O)c2cc(OC)c(OC)c(OC)c2)n1,-22.3%
17,CNC(=O)c1ccc(CN(C)c2ccc(C(F)(F)F)cn2)cc1,56.7% (active)
18,Cc1cccc(SC2CCN(c3nncc(-c4ccccc4)n3)CC2)c1,32.6%
19,CC(C)(C)NC(=O)[C@H]1CC[C@H]2[C@@H]3CC[C@H]4NC(=O)C=C[C@]4(C)[C@H]3CC[C@]12C,86.4% (active)
20,O=C(Cc1cc(-c2cc3ccccc3o2)on1)Nc1ccon1,18.9%
21,COCC(=O)N1CCC(C(=O)Nc2ccc(-c3cccc(C)c3)cc2)CC1,inactive
22,CCCCn1c(=O)[nH]c(=O)c2c1nc(COC(=O)C1CC1)n2C,12.4%
23,Cc1cc(C2=NNC(=NCc3ccco3)SC2)c(C)n1Cc1ccco1,-40.5%
24,FC(F)(F)c1ccccc1Oc1ccc2c(C3CC3)noc2n1,92.9% (active)
25,O=C(Nc1cccc(Cl)c1Cl)C1COc2ccccc2O1 (stereo not given),-20.1%

row,Structure (SMILES),inhibition
1,COc1ccc(Br)cc1C=Cc1ccc2cccc(O)c2n1,17.6%
2,O=C(/C=C/c1cccc([N+](=O)[O-])c1)n1cnc2ccccc21,96.9% (active)
3,Cc1nc(-c2cc(Br)cs2)sc1C(=O)O,19.5%
4,COC(=O)CCn1c(=O)c2c(nc3n(CCc4ccccc4)c(C)cn23)n(C)c1=O,2.78%
5,COc1ccc(-c2nc(CN3CCN(c4ccc(C)cc4C)CC3)c(C)o2)cc1,67.6% (active)
6,CN(Cc1ccccc1)C(=O)NCCc1ccc2c(c1)CCO2,66.7% (active)
7,COc1ccc(-c2ccc(=O)n(Cc3ccccc3C)n2)cc1,27.4%
8,Cc1c(Cl)cccc1Nc1ccccc1C(=O)O,101% (active)
9,O=S(=O)(Nc1nc2ccccc2s1)c1ccc(Cl)s1,93.7% (active)
10,COC(=O)c1cnc(Nc2nc(C(N)Cc3ccc(Cl)cc3)cs2)nc1C(F)(F)F (stereo not given),85.1% (active)
11,CN(Cc1ccco1)C(=O)NCCc1cccc(Cl)c1,49.7%
12,CC(NC(=O)c1ccc(-c2ccccc2F)s1)C(=O)N1CCCCC1 (stereo not given),18.5%
13,Cc1ccc(SCC(=O)N2CCN(Cc3ccccc3)C2=O)cc1,20.7%
14,CCOC(=O)C(=O)N1CCC(c2nc(-c3ccc(F)c(F)c3)no2)CC1,75.8% (active)
15,COc1ccc2c(c1)c(CC(=O)O)c(C)n2C(=O)c1ccc(Cl)cc1,43.2%
16,Cc1cc(S(=O)(=O)Nc2cccc(Br)c2)ccc1Br,39.6%
17,O=C(c1cc2cc(F)ccc2[nH]1)N1CCCC(CO)(Cc2cccc(Cl)c2)C1 (stereo not given),68.2% (active)
18,Oc1ccc(CC2COCC(Cc3ccc(O)cc3)C2)cc1 (stereo not given),62.4% (active)
19,Fc1ccc(CSc2ncnc3c2nnn3Cc2ccccc2F)cc1,-32.2%
20,COc1ccc(C2=NOC(CNCc3cccc(C(F)(F)F)c3)C2)cc1 (stereo not given),43.6%
21,O=C(C=Cc1cccs1)NC1CCCCC1,37%
22,COc1ccc(Cl)cc1NCC(=O)N1CCc2sccc2C1,83.7% (active)
23,CC(C)(C)c1cc2nc(C(=O)O)cc(-c3ccccc3F)n2n1,62.4% (active)
24,CCCCC1CCC(C(=O)Nc2noc3ncccc23)CC1 (stereo not given),99.3% (active)
25,O=C(Cc1cc(-c2cc3ccccc3o2)on1)NCc1cccs1,28.1%

row,Structure (SMILES),inhibition
1,CCCC(=O)NC(=S)Nc1ccc2nn(-c3ccccc3)nc2c1,79.1% (active)
2,CCCCOC(=O)c1ccc(Nc2ncnc3c2nnn3C)cc1,9.62%
3,O=[N+]([O-])c1cnc(Nc2ccc(O)cc2)c([N+](=O)[O-])c1,inactive
4,Cc1cc(=O)[nH]c(-n2nc(C3CC3)cc2NC(=O)COc2ccc(F)cc2)n1,99.9% (active)
5,CCc1ccc(C(C)NC(=O)c2ccc(S(=O)(=O)C(F)F)cc2)cc1 (stereo not given),-35.3%
6,FC(F)Oc1ccc(N=C2SCC3CCCCN23)cc1 (stereo not given),82.4% (active)
7,CCCS(=O)(=O)NCc1nc(NCCCc2ccccc2)c2ccccc2n1,33.8%
8,Cc1cc(NC(=O)c2ccc(F)c(F)c2)n(-c2nc3c(c(=O)[nH]2)CCC3)n1,-20.9%
9,N#Cc1ccc(-c2ccc(O)cc2)cc1,96.9% (active)
10,O=c1[nH]c(=S)[nH]c(O)c1N=Nc1ccc(SC(F)F)cc1,99.5% (active)
11,CCN1CCc2c(sc(NC(=O)c3ccc(OC)cc3)c2-c2nc3ccccc3s2)C1,inactive
12,COc1cc(C(=O)C(C#N)C(=O)CC(C)(C)C)ccc1C (stereo not given),101% (active)
13,CCNC(=S)N1CCN(S(=O)(=O)c2ccc(Cl)s2)CC1,99.5% (active)
14,O=C(CCl)c1ccc(NC(=O)c2ccco2)cc1,44.1%
15,O=C1NC(c2sc3ccccc3c2Cl)Nc2ccccc21 (stereo not given),28.9%
16,OCC1(Cc2cccc(C(F)(F)F)c2)CCN(c2ccc3ccccc3n2)CC1,22.1%
17,O=C(CN1CCN(CCC23CC4CC(CC(C4)C2)C3)CC1)N1CCCCC1,9.26%
18,CCCCc1ccc(NC(=O)COC(=O)C23CCC(=O)N2CCS3)cc1 (stereo not given),95.3% (active)
19,O=c1cc(CN2CCc3ccccc32)occ1OCc1ccc(Cl)cc1,1.87%
20,CC(NC(=O)COc1ccc2cc(Br)ccc2c1)c1ccc(F)cc1 (stereo not given),-32.3%
21,CCc1cccc2c3c([nH]c12)C(CC)(CC(=O)O)OCC3 (stereo not given),56.6% (active)
22,CCc1[nH]n(-c2ccc(Cl)c(Cl)c2)c(=O)c1C1=C(N(C)C2CCCCC2)C(=O)N(c2ccccc2F)C1=O,65.4% (active)
23,O=C(Nc1ccc(-c2ccco2)cc1)C1CCCN(Cc2cccc3c2OCO3)C1 (stereo not given),85% (active)
24,O=S(=O)(CCCOc1ccc2c(c1)OCO2)N1CCCCCC1,86% (active)
25,O=C(NCCC1=CCCCC1)c1c(O)nc2sccn2c1=O,83.9% (active)
